Assay results reported in PubChem BioAssay (NCATS).
For part of these data: Results with a measured potency or affinity are listed apart. Calls of active or inactive are those of the source. The rule behind the calls is not given here. Bridge positions count the residues as written; N and C are the ends. Square brackets hold non-standard residues; d marks the D form. Peptide text beside a SMILES is read from it. hArg = N=C(N)NCCCC[C@H](N)C(=O)O; Mpa = O=C(O)CCS

Tests used:
[1] = Ebola virus entry assay, green fluorescence channel
[2] = Ebola virus entry assay, blue channel fluorescence
[3] = Ebola virus entry assay, ratio channel
[4] = Ebola virus entry assay, green channel fluorescence
[5] = Ebola virus entry assay, reporter ratio channel; Channel type: primary
[6] = Ebola virus entry assay, blue channel (ratio component)

Measured: efficacy
Throughout, for efficacy: 0% is about no effect.

C[C@@H]1CC[C@@]2(OC1)O[C@H]1C[C@H]3[C@@H]4CC[C@H]5C[C@@H](O)CC[C@]5(C)[C@H]4CC(=O)[C@]3(C)[C@H]1[C@@H]2C
inactive: [1] 21.9% | [2] | [3] | [4] | [5] | [6]

CCn1cc(C(=O)O)c(=O)c2cc(F)c(N3CCNCC3)nc21
inactive: [1] -17.3% | [2] | [3] | [4] | [5] | [6]

CC1(C)CO[C@@H](CC(=O)O)CN1
inactive: [1] -12.4% | [2] | [3] | [4] | [5] | [6]

O=c1[nH]c2ccccc2c(=O)n1CCCl
inactive: [1] -18.7% | [2] | [3] | [4] | [5] | [6]

CC(C)C(=O)OCc1cccc(OC(=O)[C@@H]2N3C(=O)[C@@H](NC(=O)Cc4ccccc4)[C@H]3SC2(C)C)c1
inactive: [1] -28.9% | [2] | [3] | [4] | [5] | [6]

COCCc1ccc(OCC(O)CNC(C)C)cc1 (stereo not given)
inactive: [1] -31.6% | [2] | [3] | [4] | [5] | [6]

C[C@H]1COc2c(C3(N)CC3)c(F)cc3c(=O)c(C(=O)O)cn1c23
inactive: [1] 9.63% | [2] | [3] | [4] | [5] | [6]

CC1(C)[C@@H](OC(=O)CCC(=O)O)CC[C@]2(C)[C@H]3C(=O)C=C4[C@@H]5C[C@@](C)(C(=O)O)CC[C@]5(C)CC[C@@]4(C)[C@]3(C)CC[C@@H]12
inactive: [1] 12.7% | [2] | [3] | [4] | [5] | [6]

Nc1ccn(C2CO[C@H](CO)O2)c(=O)n1 (stereo not given in full)
inactive: [1] -24% | [2] | [3] | [4] | [5] | [6]

CC(=O)[C@@]1(O)CC[C@H]2[C@@H]3CCC4=CC(=O)CC[C@]4(C)[C@H]3CC[C@@]21C
inactive: [1] -9% | [2] | [3] | [4] | [5] | [6]

C[C@@]12CCC[C@H]1[C@@H]1CC[C@H]3C[C@@H](O)CC[C@]3(C)[C@H]1CC2
inactive: [1] -12.6% | [2] | [3] | [4] | [5] | [6]

CC1CCc2cc(F)cc3c(=O)c(C(=O)O)cn1c23 (stereo not given)
inactive: [1] -9.54% | [2] | [3] | [4] | [5] | [6]

CN1CCN(c2c(F)cc3c(=O)c(C(=O)O)cn(CCF)c3c2F)CC1
inactive: [1] -28.9% | [2] | [3] | [4] | [5] | [6]

C(=C\c1ccccc1)/CN1CCN(C(c2ccccc2)c2ccccc2)CC1
inactive: [1] 12.5% | [2] | [3] | [4] | [5] | [6]

O=C1C(CCS(=O)c2ccccc2)C(=O)N(c2ccccc2)N1c1ccccc1 (stereo not given)
inactive: [1] 28.5% | [2] | [3] | [4] | [5] | [6]

CN(C)C(=O)CNC(=O)Cc1ccccc1
inactive: [1] 16.6% | [2] | [3] | [4] | [5] | [6]

CCC(=O)c1ccc(O)cc1
inactive: [1] -30% | [2] | [3] | [4] | [5] | [6]

CN(C(=O)c1c(O)c2ccccc2n(C)c1=O)c1ccccc1
inactive: [1] -16% | [2] | [3] | [4] | [5] | [6]

Oc1cc(O)c2c(c1)O[C@H](c1ccc(O)c(O)c1)[C@H](O)C2
inactive: [1] 34.8% | [2] | [3] | [4] | [5] | [6]

O=C(O)CCc1nc(-c2ccccc2)c(-c2ccccc2)o1
inactive: [1] 18.2% | [2] | [3] | [4] | [5] | [6]

CCOC(=O)N1CCC(n2c(=O)[nH]c3cc(Cl)ccc32)CC1
inactive: [1] 43.9% | [2] | [3] | [4] | [5] | [6]

O=S(=O)(O)NC1CCCCC1
inactive: [1] 14.2% | [2] | [3] | [4] | [5] | [6]

CC1(C)[C@@H]2CC[C@@]1(C)C(=O)C2
inactive: [1] 9.79% | [2] | [3] | [4] | [5] | [6]

CC(=O)CCC(=O)O
inactive: [1] 10.9% | [2] | [3] | [4] | [5] | [6]

COc1ccc(C(Cl)=C(c2ccc(OC)cc2)c2ccc(OC)cc2)cc1
inactive: [1] 25.3% | [2] | [3] | [4] | [5] | [6]

CN(C)CCCO[C@@H]1[C@H]2OC(C)(C)O[C@H]2O[C@@H]1C(O)CO (stereo not given in full)
inactive: [1] -11.8% | [2] | [3] | [4] | [5] | [6]

O=C(CCN1CCN(CCO)CC1)N1c2ccccc2Sc2ccc(C(F)(F)F)cc21
inactive: [1] 14.8% | [2] | [3] | [4] | [5] | [6]

CN1C(=O)CC(c2ccccc2)C1=O (stereo not given)
inactive: [1] 12.2% | [2] | [3] | [4] | [5] | [6]

COC(=O)C1=C(C)NC(C)=C(C(=O)OC)C1c1ccccc1[N+](=O)[O-]
inactive: [1] 16.8% | [2] | [3] | [4] | [5] | [6]

CC(C)Cc1ccc(C(C)C(=O)OCc2ccccn2)cc1 (stereo not given)
inactive: [1] -17.6% | [2] | [3] | [4] | [5] | [6]

N[C@@H](Cc1cc(I)c(O)c(I)c1)C(=O)O
inactive: [1] 29.5% | [2] | [3] | [4] | [5] | [6]

CC(=O)N1CCN(c2ccc(O)cc2)CC1
inactive: [1] 19.8% | [2] | [3] | [4] | [5] | [6]

Cc1c(N)c(=O)n(-c2ccccc2)n1C
inactive: [1] -25.5% | [2] | [3] | [4] | [5] | [6]

O=c1ccc2ccccc2o1
inactive: [1] 11.1% | [2] | [3] | [4] | [5] | [6]

O=C(O)CCC(=O)OC[C@@H](NC(=O)C(Cl)Cl)[C@H](O)c1ccc([N+](=O)[O-])cc1
inactive: [1] 19.1% | [2] | [3] | [4] | [5] | [6]

Cn1c(=O)c2c(ncn2CC2OCCO2)n(C)c1=O
inactive: [1] -17.6% | [2] | [3] | [4] | [5] | [6]

CC(C)(Oc1ccc(CCNC(=O)c2ccc(Cl)cc2)cc1)C(=O)O
inactive: [1] -16.5% | [2] | [3] | [4] | [5] | [6]

COC(=O)c1cc(S(N)(=O)=O)ccc1OC
inactive: [1] -31.2% | [2] | [3] | [4] | [5] | [6]

CCCCC1(COC(=O)CCC(=O)O)C(=O)N(c2ccccc2)N(c2ccccc2)C1=O
inactive: [1] -12.3% | [2] | [3] | [4] | [5] | [6]

C[C@@H](O)[C@H](N)C(=O)O
inactive: [1] -9.88% | [2] | [3] | [4] | [5] | [6]

CN(C)CC[C@@H](c1ccc(Cl)cc1)c1ccccn1
inactive: [1] -31.3% | [2] | [3] | [4] | [5] | [6]

O=C(CCCCCCCCC#CI)Oc1ccccc1
inactive: [1] -20.5% | [2] | [3] | [4] | [5] | [6]

O=c1[nH]c(=O)c2[nH]c(=O)[nH]c2[nH]1
inactive: [1] 22% | [2] | [3] | [4] | [5] | [6]

NC(=O)[C@@H]1CSSCCC(=O)N[C@@H](CCCCN=C(N)N)C(=O)NCC(=O)N[C@@H](CC(=O)O)C(=O)N[C@@H](Cc2c[nH]c3ccccc23)C(=O)N2CCC[C@H]2C(=O)N1 ([Mpa][hArg]GDWPC-NH2; disulfide 1-7)
inactive: [1] 12.3% | [2] | [3] | [4] | [5] | [6]

CCOc1ccc(NC(C)=O)cc1
inactive: [1] -22.6% | [2] | [3] | [4] | [5] | [6]

CCc1cccc2c(CCO)c[nH]c12
inactive: [1] -22.1% | [2] | [3] | [4] | [5] | [6]

COc1cc2[nH]c(=O)[nH]c(=O)c2cc1OC
inactive: [1] 23.8% | [2] | [3] | [4] | [5] | [6]

Oc1c(I)cc(Cl)c2cccnc12
inactive: [1] 46.4% | [2] | [3] | [4] | [5] | [6]

O=C(O)COC(=O)Cc1ccccc1Nc1c(Cl)cccc1Cl
inactive: [1] 31.8% | [2] | [3] | [4] | [5] | [6]

C=CCSCC1Nc2cc(Cl)c(S(N)(=O)=O)cc2S(=O)(=O)N1 (stereo not given)
inactive: [1] -29.5% | [2] | [3] | [4] | [5] | [6]

OC[C@@H](O)[C@@H](O)[C@H](O)[C@H](O)CO
inactive: [1] 11.8% | [2] | [3] | [4] | [5] | [6]

C[N+]12CCC(CC1)C(OC(=O)C(O)(c1ccccc1)c1ccccc1)C2 (stereo not given)
inactive: [1] 11.2% | [2] | [3] | [4] | [5] | [6]

CCn1cc(C(=O)O)c(=O)c2cc(F)c(N3CCN(C)CC3)cc21
inactive: [1] -16.7% | [2] | [3] | [4] | [5] | [6]

CC(COc1ccccc1)NC(C)C(O)c1ccc(O)cc1 (stereo not given)
inactive: [1] -32.1% | [2] | [3] | [4] | [5] | [6]

O=C1c2ccccc2C(=O)C1c1ccc(Br)cc1
inactive: [1] -9.92% | [2] | [3] | [4] | [5] | [6]

C/C(=C(\CCOP(=O)(O)O)SC(=O)c1ccccc1)N(C=O)Cc1cnc(C)nc1N
inactive: [1] -17.4% | [2] | [3] | [4] | [5] | [6]

NCC1CCC(C(=O)Oc2ccc(CCC(=O)O)cc2)CC1 (stereo not given)
inactive: [1] 32.3% | [2] | [3] | [4] | [5] | [6]

CCCCCOc1ccc(C2SC(=O)NC2=O)cc1OCC (stereo not given)
inactive: [1] 24.1% | [2] | [3] | [4] | [5] | [6]

OCC(CO)N[C@H]1C[C@](O)(CO)[C@@H](O)[C@H](O)[C@H]1O
inactive: [1] -14.7% | [2] | [3] | [4] | [5] | [6]

CC(C(=O)O)c1ccc2c(c1)Cc1cccnc1O2 (stereo not given)
inactive: [1] -16.5% | [2] | [3] | [4] | [5] | [6]
